# Data taken from PubChem BioAssay (EPA / NIEHS).
# The source made the active and inactive calls. Rule for the calls, unless noted: active = hit-call score of the fitted dose curve at least 0.9, where 1 is the maximum; inconclusive = response in the unintended direction; inactive = score below 0.9.
# Test system: not listed separately
# Experiment: CCTE_Shafer_MEA_dev_network_spike_number: CCTE's Neural Network Formation Assay for Number of Network Spikes, Shafer Lab (AID 2284048; active = hit-call score of the fitted dose curve at least 0.9, where 1 is the maximum; inactive = score below 0.9;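 note: synchronized bursts across electrodes counted on days 5 7 9 12 and integrated as AUC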;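 for AC50: fit as a loss of signal meaning fewer network spikes than DMSO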)
# Outline: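 Number of network spikes (coordinated firing across electrodes) recorded on days 5, 7, 9 and 12 and summarised as area under the curve. Rat cortical cultures on MEA, continuous compound exposure with full medium/treatment exchange at DIV 5 and 9.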
Compound,outcome,AC50
CC(=O)CC(c1ccccc1)c1c(O)c2ccccc2oc1=O (centres undefined),inactive,–
OCC(O)CO,inactive,–
O=C1NC(=O)C(c2ccccc2)(c2ccccc2)N1,inactive,–
CN(C)CCCN1c2ccccc2Sc2ccc(Cl)cc21,–,8.7 µM (active)

# Test system: not listed separately
# Experiment: CCTE_Shafer_MEA_dev_network_spike_peak: CCTE's Neural Network Formation Assay for Mean Number of Electrodes in Network Spike, Shafer Lab (AID 2284049; active = hit-call score of the fitted dose curve at least 0.9, where 1 is the maximum; inactive = score below 0.9;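 for AC50: fitted for loss of signal meaning fewer electrodes in network spikes than DMSO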)
# Outline: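 Rat cortical primary culture, 1.5 x 10^5 cells/well, 48-well MEA (16 electrodes/well). Dosing day 0 through DIV 12, full media/compound exchange DIV 5, 9. AxIS adaptive spike detection; AUC over days 5/7/9/12; loss-of-signal vs DMSO.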
Compound,AC50,outcome
CC(=O)CC(c1ccccc1)c1c(O)c2ccccc2oc1=O (centres undefined),2.98 µM (active),–
OCC(O)CO,–,inactive
COC(=O)[C@H]1[C@H]2C[C@@H]3c4[nH]c5cc(OC)ccc5c4CCN3C[C@H]2C[C@@H](OC(=O)c2cc(OC)c(OC)c(OC)c2)[C@@H]1OC,5.07 µM (active),–
O=C1NC(=O)C(c2ccccc2)(c2ccccc2)N1,–,inactive
CN(C)CCCN1c2ccccc2Sc2ccc(Cl)cc21,5.16 µM (active),–

# Test system: DIO2 (gene 1734)
# Experiment: CCTE_GLTED_hDIO2: CCTE's human Deiodinase 2 (DIO2) Inhibition Assay, Great Lakes Toxicology and Ecology Division (GLTED) Lab (AID 2284050)
# Outline: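 Inhibition is judged by reduced iodide release: uninhibited human DIO2 frees iodide from substrate over 3 h, measured afterward by Sandell-Kolthoff colorimetry. Iodinated chemicals or nitrite, iron and thiocyanate may interfere.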
Compound,AC50,outcome
Cc1c(C)c2c(c(C)c1O)CCC(C)(COc1ccc(CC3SC(=O)NC3=O)cc1)O2 (centres undefined),70.1 µM (active),–
O=Cc1ccccc1C=O,46.6 µM (active),–
S=c1[nH]c2ccccc2s1,53.4 µM (active),–
O=C(Oc1ccccc1)c1cccc(C(=O)Oc2ccccc2)c1,42.3 µM (active),–
CCCCCCCCCCCCCCOS(=O)(=O)O,36.9 µM (active),–
Cc1ccc(-c2cc(C(F)(F)F)nn2-c2ccc(S(N)(=O)=O)cc2)cc1,156 µM (active),–
CC(=O)O[C@]1(C(C)=O)CC[C@H]2[C@@H]3C=C(Cl)C4=CC(=O)[C@@H]5C[C@@H]5[C@]4(C)[C@H]3CC[C@@]21C,–,inactive
CCCCCCCCCCCCCCCCO,–,inactive
CCCCCCC(C=O)=Cc1ccccc1,15.2 µM (active),–
CCN(CC)CCOc1ccc(C(=C(Cl)c2ccccc2)c2ccccc2)cc1,53.3 µM (active),–
